Experimental findings from article PMC5700166 are described below.

The target of the assay is T1, GST-Aq-NF-kB (Amphimedon queenslandica, UniProt A9Y5G7 2-389).
T1 sequence: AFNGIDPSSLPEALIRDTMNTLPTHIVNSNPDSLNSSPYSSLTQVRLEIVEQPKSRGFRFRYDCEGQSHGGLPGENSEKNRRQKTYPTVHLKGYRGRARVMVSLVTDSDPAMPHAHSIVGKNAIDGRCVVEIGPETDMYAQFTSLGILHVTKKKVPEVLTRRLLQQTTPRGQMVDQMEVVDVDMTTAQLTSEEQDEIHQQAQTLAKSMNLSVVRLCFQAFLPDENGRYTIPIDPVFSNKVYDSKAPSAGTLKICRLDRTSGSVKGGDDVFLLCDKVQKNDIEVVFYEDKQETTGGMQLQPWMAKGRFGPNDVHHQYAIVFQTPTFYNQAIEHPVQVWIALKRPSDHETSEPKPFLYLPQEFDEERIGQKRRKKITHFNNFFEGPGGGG
The assay can be described thus: protein-binding microarray (PBM); PBM: ~300 nM protein, 6 mM HEPES pH 7.8, 80 mM KCl, 0.5 mM EDTA, 0.5 mM EGTA, 6% glycerol, 35 ng/ul poly-dIdC, 1% milk, 1 h, room temperature; Ap Aiptasia and Nv Nematostella (sea anemones) / Co Capsaspora / Aq Amphimedon (sponge) / Dm Drosophila / Hu human; RHD is the Rel homology domain; high values mean tight binding. Conditions: dsDNA, one strand shown.
As for “CCGATTAACATCAAAATTCCGGATGATGTTAATCGGGTCTTGATTCGCTTGACGCTGCTG”, the binding signal is 1.54 z-score.

“CCGATTAACATCACGGCAAGTCCTGATGTTAATCGGGTCTTGATTCGCTTGACGCTGCTG” registered a binding signal of 1.46 z-score.

For “CCGATTAACATCAGGAATTCTCCTGATGTTAATCGGGTCTTGATTCGCTTGACGCTGCTG”, the binding signal is 1.31 z-score.

Consider “CCGATTAACATCAGAAACTTTCCTGATGTTAATCGGGTCTTGATTCGCTTGACGCTGCTG”, for which the binding signal turned out to be 2.07 z-score.

In turn, “CCGATTAACATCACGGACTGCCCTGATGTTAATCGGGTCTTGATTCGCTTGACGCTGCTG” showed a binding signal of 1.7 z-score.

Sequence “CCGATTAACATCACGGACTCTCCTGATGTTAATCGGGTCTTGATTCGCTTGACGCTGCTG” came in with a binding signal of 2.26 z-score.

On to “CCGATTAACATCAGAATTGCCCATGATGTTAATCGGGTCTTGATTCGCTTGACGCTGCTG”, for which the binding signal was found to be 1.1 z-score.

In turn, “CCGATTAACATCAGGGCAGTCCATGATGTTAATCGGGTCTTGATTCGCTTGACGCTGCTG” registered a binding signal of 1.1 z-score.

As for “CCGATTAACATCACGGAACTTCCTGATGTTAATCGGGTCTTGATTCGCTTGACGCTGCTG”, the binding signal is 2.23 z-score.

The sequence “CCGATTAACATCACGGAATATCCTGATGTTAATCGGGTCTTGATTCGCTTGACGCTGCTG” had a binding signal of 1.48 z-score.

For “CCGATTAACATCAAAAATCCGGTTGATGTTAATCGGGTCTTGATTCGCTTGACGCTGCTG”, the binding signal was determined as 1.32 z-score.

“CCGATTAACATCAGGATATGCCCTGATGTTAATCGGGTCTTGATTCGCTTGACGCTGCTG”: the binding signal was 1.7 z-score.

The sequence “CCGATTAACATCACGGAATGTCCTGATGTTAATCGGGTCTTGATTCGCTTGACGCTGCTG” registered a binding signal of 1.82 z-score.

With “CCGATTAACATCACGGAAATGCCTGATGTTAATCGGGTCTTGATTCGCTTGACGCTGCTG”, the binding signal came to 1.48 z-score.

As to “CCGATTAACATCAGGAACTTCCATGATGTTAATCGGGTCTTGATTCGCTTGACGCTGCTG”, the binding signal turned out to be 1.63 z-score.

On to “CCGATTAACATCAGGAAGTTCCATGATGTTAATCGGGTCTTGATTCGCTTGACGCTGCTG”, for which the binding signal was determined as 1.48 z-score.

In turn, “CCGATTAACATCACGGAAGTTCCTGATGTTAATCGGGTCTTGATTCGCTTGACGCTGCTG” displayed a binding signal of 2.56 z-score.

Sequence “CCGATTAACATCAGGAAATATCCTGATGTTAATCGGGTCTTGATTCGCTTGACGCTGCTG” registered a binding signal of 1.24 z-score.

With “CCGATTAACATCAGGCAATGCCCTGATGTTAATCGGGTCTTGATTCGCTTGACGCTGCTG”, the binding signal worked out at 1.31 z-score.

As to “CCGATTAACATCAAGGAAGTTCCTGATGTTAATCGGGTCTTGATTCGCTTGACGCTGCTG”, the binding signal came to 2.07 z-score.

In turn, “CCGATTAACATCAGGAAAACTCCTGATGTTAATCGGGTCTTGATTCGCTTGACGCTGCTG” had a binding signal of 1.4 z-score.

Regarding “CCGATTAACATCAAGGAATCTCCTGATGTTAATCGGGTCTTGATTCGCTTGACGCTGCTG”, the binding signal amounted to 1.78 z-score.

“CCGATTAACATCACGGAAAAGCCTGATGTTAATCGGGTCTTGATTCGCTTGACGCTGCTG” gave a binding signal of 1.34 z-score.

In turn, “CCGATTAACATCACGGTCTTTCCTGATGTTAATCGGGTCTTGATTCGCTTGACGCTGCTG” yielded a binding signal of 2.62 z-score.

“CCGATTAACATCACTAAAATTCCTGATGTTAATCGGGTCTTGATTCGCTTGACGCTGCTG” registered a binding signal of 1.03 z-score.
